DAX1 inh-1 = NR0B1 (DAX1) inhibition; P51843; HEK293 Gal4-DAX1 luciferase reporter, luminescence; inhibition, % at 6.75 µM; 340,000 tested, 0.99% active; AID 504766;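 active = inhibition above the mean over all tested compounds plus 3 SD, cut at about 4.2% in these data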;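 also: 0% = DAX1-transfected cells with DMSO and 100% = empty-vector control cells with DMSO; inhibition shows as a rise in luminescence from relieved DAX1 repression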
Target sequence (P51843 207-470 limits assumed): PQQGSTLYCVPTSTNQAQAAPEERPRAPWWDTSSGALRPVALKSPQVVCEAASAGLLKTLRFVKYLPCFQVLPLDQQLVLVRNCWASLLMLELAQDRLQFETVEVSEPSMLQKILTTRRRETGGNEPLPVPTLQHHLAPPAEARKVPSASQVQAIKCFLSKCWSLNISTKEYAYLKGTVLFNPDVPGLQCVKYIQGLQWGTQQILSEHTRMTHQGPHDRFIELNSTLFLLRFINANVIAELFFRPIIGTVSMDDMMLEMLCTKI
hcDAF12 agonist = activators of H. contortus DAF-12 nuclear receptor; HEK293 hcDAF-12 lit1-tk-luc reporter, luminescence; 0% DMSO, 100% Δ7-dafachronic acid; activation, % at 6.8 µM; 370,000 tested, 1.4% active;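 active = activation above the mean of all tested compounds plus 3 SD, cut at about 5.5% in these data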;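 also: 100% = response to 3 µM Δ7-dafachronic acid high control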
DAX1 inh-2 = blocks DAX1 repression of SF-1 activated StAR promoter. 370,000 tested, 1.1% active. HEK293T StAR-luciferase reporter, SF-1/DAX-1 repression relief. AID 652010. inhibition, % at 6.8 µM;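 active = inhibition above the mean over all tested compounds plus 3 SD, cut at about 3.6% in these data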;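 also: 0% = DAX-1 cells with DMSO and 100% = cells lacking DAX-1 with DMSO; higher inhibition means more luminescence from relief of DAX-1 repression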
hgDAF12 agonist = agonists of H. glycines DAF-12 nuclear receptor; HEK293 GAL4-hgDAF12 UAS-luciferase reporter, agonist luminescence; normalized to butyrate control; activation, % at 6.8 µM; 370,000 tested, 1.8% active;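 active = activation above a cutoff set at the mean of all screened compounds plus 3 SD, cut at about 10% in these data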;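 also: 0% = DMSO wells and 100% = sodium butyrate wells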
ssDAF-12 act = activates DAF-12 receptor from parasite S. stercoralis; HEK293 ssDAF-12/GRIP1 lit1-tk-luc reporter, luminescence; % of 3 µM dafachronic acid response; activation, % at 6.8 µM; 370,000 tested, 1% active;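 active = activation above the mean over all tested compounds plus 3 SD, cut at about 0.9% in these data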;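 also: 0% = DMSO-only wells and 100% = 3 µM delta7-dafachronic acid wells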
Active calls of the source: *; · = not tested or not shown. This is a sample that favours compounds with a hit; in the whole collection about 4.1% have one here.

SMILES	DAX1 inh-1	hcDAF12 agonist	DAX1 inh-2	hgDAF12 agonist	ssDAF-12 act
COc1cc(/C=C2/SC(=S)NC2=O)ccc1OS(=O)(=O)c1ccc(C)cc1	-1.4	·	·	·	·
CC(C)(C)C(=O)Nc1nc(-c2ccc3c(c2)OCO3)cs1	3.6	0.8	1.4	10.4	-0.5
CC1=C[C@]2(CN(CC3CC3)C3=N[C@H](c4ccccc4)CC(=O)N32)n2c(=O)n(-c3ccccc3)c(=O)n2C1	·	-1.3	·	1.4	-1.1
COc1ccc(S[C@]2(C(=O)N3CCOCC3)CC(=O)N(c3ccc(C#N)cc3)[C@@H]2c2ccc(OC)cc2)cc1	·	-2.1	-1.7	-1.8	-1.1
CCOC(=O)Cc1nc(N2CCN(CCO)CC2)c2c(C)c(C(=O)OCC)sc2n1	·	-2.4	0.8	-0.9	-0.6
COc1ccc2c(c1)CO[C@]21O[C@H](CCO)C[C@H](O)[C@H]1O	·	0.7	0.1	0.0	-0.7
Cn1nc(C(F)(F)F)cc1-c1ccc(S(N)(=O)=O)s1	5.1*	-1.1	0.4	1.5	-0.8
O=C1CCC[C@H]2CC3(CC[C@]24CCCN14)OCCO3	·	-0.1	·	-1.7	-1.6
CC(=O)C1=C(O)C(=O)N(C)C1c1ccccc1[N+](=O)[O-] (stereo unspecified)	2.2	5.1	-0.4	-2.1	2.0*
CCC(c1c[nH]c2ccccc12)c1cn(C)c2ccccc12 (stereo unspecified)	·	5.5	-0.3	4.2	-1.1
COc1ccc(-c2csc(Nc3ccccn3)n2)cc1OC	4.8*	2.6	2.3	9.7	0.9*
CN(C)S(=O)(=O)c1ccc(C(=O)Nc2nc3ccccc3[nH]2)cc1	6.7*	1.3	2.7	7.9	-1.4
C=CCN(c1ccccc1Cl)S(=O)(=O)c1cccc(C(=O)OCC(=O)N(C)C2CCS(=O)(=O)C2)c1 (stereo unspecified)	-0.5	-1.1	-0.2	-1.5	-0.9
COC(=O)[C@]12C[C@H](CC(=O)N3CCN(C(=O)c4ccco4)CC3)C(=O)N(Cc3ccco3)C1=C[C@H](COCc1ccccc1)O[C@@H]2C	·	-2.4	-0.4	-2.9	-1.1
COc1ccc(CC(=O)Nc2sc3c(c2C(N)=O)CCCC3)cc1	0.1	-2.0	-0.3	-0.8	-1.7
COc1ccc(S(=O)(=O)N2CCN(C(=S)Nc3ccc(S(N)(=O)=O)cc3)CC2)cc1	-0.2	1.7	-0.2	0.8	-1.1
Cc1ccccc1OCc1nc2ccccc2n1C	1.8	3.7	1.5	11.0*	-0.4
Cn1c(-c2ccc(N)cc2)nc2ccccc21	1.2	1.4	1.0	8.1	-0.6
O=C(Nc1cccc([N+](=O)[O-])c1)Nc1cccc([N+](=O)[O-])c1	-0.2	-2.0	-0.6	-0.3	-1.8
CCOC(=O)C1CCN(c2cc(=O)n(-c3ccccc3Cl)c(=O)[nH]2)CC1	4.2*	-0.4	0.0	-1.5	-1.6
CC(C)(C)CN1CCN(Cc2cc3ccccc3[nH]2)CC1CCO (stereo unspecified)	-0.2	6.3*	-0.1	2.1	-0.1
Cc1ccc(C(=O)Nc2ccc3c(c2)OCCO3)cc1	-4.2	0.8	1.2	9.4	0.3
CCOC(=O)C1CCN(C(=O)c2ccc(OCC(=O)Nc3ccc(OCC)cc3)c(OC)c2)CC1	4.2*	-0.9	-3.2	-1.4	-1.4
Cc1c(C)c2c(C)nn(-c3ccccc3)c2[nH]c1=O	0.7	3.0	0.1	3.8	-1.2
NC(=O)NC(=O)COC(=O)c1ccc2noc(-c3ccccc3)c2c1	-0.8	2.1	1.2	12.2*	-0.3
SMILES	DAX1 inh-1	hcDAF12 agonist	DAX1 inh-2	hgDAF12 agonist	ssDAF-12 act
CCCCC[C@@H](C)N1C[C@@H](COCc2ccccc2)Oc2cc(N3CCC[C@H]3CO)ccc2S1(=O)=O	·	0.6	-0.9	0.9	0.9*
CC(C)c1ccc(/C=C/C(=O)O)cc1	4.3*	1.1	1.0	2.4	0.0
O=C(C1CC1)n1ccc2ccc(-c3ccc4ccn(Cc5ccccc5)c4c3)cc21	·	2.4	0.1	1.0	-0.9
CCc1cc2c(=O)c(-c3ccc4c(c3)OCCO4)coc2cc1OC(=O)c1ccco1	1.0	3.3	3.1	11.4*	-1.0
COc1ccc(-c2cn3cc(C(=O)NN)ccc3n2)cc1	-1.4	1.4	2.0	11.6*	-0.9
O=C(O)c1cc(=O)c2c(Cl)cc(Cl)cc2[nH]1	0.7	0.0	-0.1	1.9	-1.2
COc1ccccc1NS(=O)(=O)c1ccc(NN=C2CCCCC2)c([N+](=O)[O-])c1	-1.2	-2.9	-0.1	-1.0	-2.0
